Measured values taken from PubChem BioAssay AID1159580 (chemical genetic matrix, 2015).
Out of some 5,500 compounds screened, about 2,000 (36%) were called active. Roughly 18% stayed inconclusive and do not appear here. Cut-off read from the data, not from the text of the source: active = normalized growth mostly below about 0.91 (no sharp cut-off); inconclusive = no clear call, values can overlap the other calls; inactive = mostly above about 0.92. Some of the results follow.

Experiment: chemical genetic growth profiling, strain panel (AID 1159580);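 note: tested at 20 µM; growth read once vehicle control cultures reached saturation at 30 °C; 1 = growth at the plate median or of vehicle wells; lower values mean less growth of the strain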
Settings: S. cerevisiae deletion strains, growth OD

Measured: normalized growth

CC(C)CCCC(C)[C@H]1CCC2C3CC[C@H]4CC(=O)CC[C@]4(C)C3CC[C@@]21C (some centres not stated)
inactive: locus YAL021C, strain ccr4, hits give low values 0.957 | locus YAL026C, strain drs2, hits give low values 1 | locus YAL030W, strain snc1, hits give low values 0.996 | locus YBL061C, strain skt5, hits give low values 0.998 | locus YBR009C, strain hhf1, hits give low values 1.03 | locus YBR023C, strain chs3, hits give low values 0.989 | locus YBR171W, strain sec66, hits give low values 0.991 | locus YBR231C, strain swc5, hits give low values 1.01 | locus YBR279W, strain paf1, hits give low values 0.997 | locus YCL011C, strain gbp2, hits give low values 0.975 | locus YCL016C, strain dcc1, hits give low values 0.995 | locus YCL061C, strain MRC1, hits give low values 0.977 | locus YCL069W, strain vba3, hits give low values 0.992 | locus YCR088W, strain abp1, hits give low values 0.982 | locus YDL005C, strain med2, hits give low values 0.986 | locus YDL040C, strain nat1, hits give low values 0.984 | locus YDR001C, strain nth1, hits give low values 0.987 | locus YDR069C, strain doa4, hits give low values 0.993 | locus YDR137W, strain rgp1, hits give low values 0.958 | locus YDR159W, strain sac3, hits give low values 0.984 | locus YDR195W, strain ref2 0.974 | locus YDR297W, strain sur2, hits give low values 0.983 | locus YDR334W, strain swr1, hits give low values 0.96 | locus YDR335W, strain msn5, hits give low values 0.97 | locus YDR392W, strain spt3, hits give low values 0.97 | locus YEL003W, strain gim4, hits give low values 0.981 | locus YEL037C, strain rad23, hits give low values 0.987 | locus YEL061C, strain CIN8 (second series), hits give low values 0.98 | locus YER015W, strain faa2, hits give low values 1.02 | locus YER016W, strain bim1, hits give low values 0.985 | locus YER111C, strain swi4, hits give low values 0.995 | locus YER155C, strain BEM2 (second series), hits give low values 1.01 | locus YFR010W, strain ubp6, hits give low values 0.969 | locus YGL167C, strain pmr1, hits give low values 0.998 | locus YGL173C, strain kem1, hits give low values 0.988 | locus YGL227W, strain vid30, hits give low values 0.994 | locus YGL240W, strain doc1, hits give low values 1.03 | locus YGL253W, strain hxk2, hits give low values 0.984 | locus YHR013C, strain ard1, hits give low values 0.972 | locus YHR027C, strain rpn1, hits give low values 0.986 | locus YHR142W, strain chs7, hits give low values 0.93 | locus YJL092W, strain hpr5, hits give low values 0.961 | locus YJL095W, strain BCK1 (second series), hits give low values 1.01 | locus YJL115W, strain asf1, hits give low values 0.971 | locus YJL129C, strain trk1, hits give low values 0.935 | locus YJL154C, strain vps35, hits give low values 0.992 | locus YJL164C, strain tpk1, hits give low values 0.979 | locus YJL166W, strain qcr8, hits give low values 0.992 | locus YJL187C, strain SWE1, hits give low values 0.991 | locus YKL160W, strain elf1, hits give low values 0.963 | locus YKR026C, strain gcn3, hits give low values 0.991 | locus YKR091W, strain srl3, hits give low values 0.984 | locus YLL001W, strain dnm1, hits give low values 0.987 | locus YLL026W, hits give low values 0.997 | locus YLL041C, strain sdh2, hits give low values 0.979 | locus YLR027C, strain aat2, hits give low values 0.988 | locus YLR221C, strain rsa3, hits give low values 0.962 | locus YLR258W, strain gsy2, hits give low values 1.01 | locus YLR262C, strain YPT6 (second series), hits give low values 1 | locus YLR320W, strain mms22, hits give low values 0.993 | locus YLR342W, strain FKS1, hits give low values 0.993 | locus YLR357W, strain rsc2, hits give low values 0.996 | locus YLR370C, strain arc18, hits give low values 0.98 | locus YLR384C, strain iki3, hits give low values 0.996 | locus YML120C, strain ndi1, hits give low values 0.949 | locus YMR058W, strain fet3, hits give low values 0.973 | locus YMR125W, strain sto1, hits give low values 0.981 | locus YMR129W, hits give low values 0.957 | locus YMR205C, strain PFK2, hits give low values 1.02 | locus YMR231W, strain pep5, hits give low values 0.985 | locus YNL071W, strain lat1, hits give low values 0.989 | locus YNL209W, strain ssb2, hits give low values 0.992 | locus YNL248C, strain rpa49, hits give low values 0.935 | locus YNL322C, strain KRE1 (second series), hits give low values 0.981 | locus YNR049C, strain mso1, hits give low values 0.986 | locus YOR001W, strain rrp6, hits give low values 0.941 | locus YOR070C, strain gyp1, hits give low values 0.994 | locus YOR080W, strain dia2, hits give low values 0.976 | locus YOR083W, strain WHI5, hits give low values 0.952 | locus YOR106W, strain vam3, hits give low values 0.974 | locus YOR265W, strain rbl2, hits give low values 0.989 | locus YOR270C, strain vph1, hits give low values 0.981 | locus YOR290C, strain snf2, hits give low values 0.976 | locus YPL051W, strain arl3, hits give low values 0.975 | locus YPL078C, strain atp4, hits give low values 0.949 | locus YPL106C, strain sse1, hits give low values 1.01 | locus YPL240C, strain hsp82, hits give low values 0.987
